Source: the supplement of paper PMC10723795
± gives the standard deviation of the averaged measurements.

What was measured:
[1] = test system: DLD1; assay: nucleolar normality score relative to DMSO (fraction of DMSO control); RPE1 is a non-cancer human cell line; higher = more normal nucleoli (less nucleolar stress)
Method: (§1)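 Selected screen hits were validated in hTERT lines (BJ5TA, CHON-002, RPE1) and cancer lines (DLD1, HCT116). Cells were immunostained for nucleolin and UBF and the nucleolar normality score was measured per field of view, with 4 fields per drug. Scores are normalized to each cell line's own DMSO control. Dose and time are not stated for this panel.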

[2] = test system: HCT116; assay: as above
Method: as §1

Row | SMILES | nucleolar normality score [1] | nucleolar normality score [2]
1 | CN(C)CCNC(=O)c1cccn2c(=O)c3cc4ccccc4cc3nc12 | 0.173 ± 0.037 | 0.202 ± 0.013
2 | CCc1cnn2c(NCc3ccc[n+]([O-])c3)cc(N3CCCC[C@H]3CCO)nc12 [Dinaciclib] | 0.442 ± 0.09 | 0.428 ± 0.052
3 | C=CCNC1=C2C[C@@H](C)C[C@H](OC)[C@H](O)[C@@H](C)/C=C(\C)[C@H](OC(N)=O)[C@@H](OC)/C=C\C=C(/C)C(=O)NC(=CC1=O)C2=O | 0.436 ± 0.052 | 0.462 ± 0.027
4 | Cc1nc(-c2cn3c(n2)-c2ccc(-c4cnn(C(C)(C)C(N)=O)c4)cc2OCC3)n(C(C)C)n1 [Taselisib] | 0.485 ± 0.067 | 0.588 ± 0.052
5 | CC(C)n1nc(-c2ccc3oc(N)nc3c2)c2c(N)ncnc21 [Sapanisertib] | 0.398 ± 0.035 | 0.549 ± 0.021
6 | CC(C)C[C@H](NC(=O)[C@H](CCc1ccccc1)NC(=O)CN1CCOCC1)C(=O)N[C@@H](Cc1ccccc1)C(=O)N[C@@H](CC(C)C)C(=O)[C@@]1(C)CO1 [Carfilzomib] | 0.436 ± 0.059 | 0.574 ± 0.063
7 | CC(C)c1c2cc(-c3ccnc(NC4CCC(NC5CCOCC5)CC4)n3)ccc2nn1C (centres undefined) | 0.509 ± 0.046 | 0.507 ± 0.016
8 | CN1CC[C@H](c2c(O)cc(O)c3c(=O)cc(-c4ccccc4Cl)oc23)[C@H](O)C1 [Flavopiridol] | 0.432 ± 0.076 | 0.452 ± 0.057
9 | CC(C)c1cc(C(=O)N2Cc3ccc(CN4CCN(C)CC4)cc3C2)c(O)cc1O [Onalespib] | 0.363 ± 0.023 | 0.434 ± 0.027
10 | Cc1cnc(CNC(=O)c2c(=O)c3ccc(N4CCCN(C)CC4)nc3n3c2sc2ccccc23)cn1 | 0.224 ± 0.045 | 0.404 ± 0.19
11 | COc1cccc2c1C(=O)c1c(O)c3c(c(O)c1C2=O)C[C@@](O)(C(=O)CO)C[C@@H]3O[C@H]1C[C@H](N)[C@H](O)[C@H](C)O1 [Doxorubicin] | 0.36 ± 0.056 | 0.253 ± 0.036
12 | COC[C@H](NC(=O)c1cnc(C)s1)C(=O)N[C@@H](COC)C(=O)N[C@@H](Cc1ccccc1)C(=O)[C@@]1(C)CO1 [Oprozomib] | 0.471 ± 0.054 | 0.658 ± 0.046
